APOBEC3G inh: inhibitors of human APOBEC3G DNA deaminase | Q9HC16 | recombinant A3G, ssDNA deamination FAM/TAMRA fluorescence | inhibition, % at 20 µM | hit rate 0.28% among 330,000;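 active = inhibition of at least 40% at 20 µM, with no more than 30% in the related APOBEC3A deaminase screen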;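 note: plate controls were DMSO wells with A3G for no effect and wells lacking A3G enzyme for full effect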
Target sequence (Q9HC16 whole entry, looked up): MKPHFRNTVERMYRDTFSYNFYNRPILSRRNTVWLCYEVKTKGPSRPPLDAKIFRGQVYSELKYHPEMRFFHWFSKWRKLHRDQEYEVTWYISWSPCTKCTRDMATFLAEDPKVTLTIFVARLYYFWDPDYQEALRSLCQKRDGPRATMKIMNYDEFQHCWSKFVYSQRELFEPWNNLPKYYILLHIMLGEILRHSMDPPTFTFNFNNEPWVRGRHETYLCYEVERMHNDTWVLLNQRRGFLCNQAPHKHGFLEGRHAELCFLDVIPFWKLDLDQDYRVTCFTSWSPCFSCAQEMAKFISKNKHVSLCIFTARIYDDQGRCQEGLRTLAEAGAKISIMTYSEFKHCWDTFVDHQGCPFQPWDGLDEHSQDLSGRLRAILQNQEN
A3A deaminase: inhibitors of human APOBEC3A DNA deaminase; hit rate 0.41% among 330,000; recombinant A3A, FAM/TAMRA ssDNA deamination fluorescence; P31941; inhibition, % at 20 µM;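 active = at least 40% inhibition at 20 µM here, with at most 30% in a related deaminase screen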;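 note: plate controls were A3A with DMSO for no effect and wells lacking A3A enzyme for full effect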
Target sequence (P31941 whole entry, looked up): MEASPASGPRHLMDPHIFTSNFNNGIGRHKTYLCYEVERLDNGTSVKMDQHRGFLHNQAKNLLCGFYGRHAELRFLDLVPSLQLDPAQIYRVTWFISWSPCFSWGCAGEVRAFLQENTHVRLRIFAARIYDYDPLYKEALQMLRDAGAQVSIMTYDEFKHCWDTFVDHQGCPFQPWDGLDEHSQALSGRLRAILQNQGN
Bfl-1 A1 inh: inhibitors of the anti-apoptotic protein A1, read as caspase activation | MEF A1-2A-BIM cells, Caspase-Glo 3/7 luminescence, 3 h; percent of clofoctol response, vehicle zero | caspase activation, % (test concentration not listed) | hit rate 0.066% among 330,000 | AID 2462;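 active = over half of replicate activation scores above 10%, or exactly half above 10 with the replicate mean above 10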
MIN6 prolif-1: MIN6 beta-cell proliferation induction | hit rate 0.29% among 330,000 | proliferation, % at 10 µM | AID 2380 | MIN6 cells proliferation, ATPlite luminescence, 48 h; cells starved in 0.2% serum; 100% = growth in 10% serum;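 active = compounds whose signal lies at least 3.5 SD above the mean of all wells on their plate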;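 note: 0% = DMSO-treated cells in low-serum medium and 100% = 10% serum control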
MIN6 prolif-2: MIN6 beta-cell replication induction, confirmed; 920 tested, under 10 active; proliferation increase, % at 50 µM; shares compounds with MIN6 prolif-1; MIN6 beta-cell proliferation, ATPlite luminescence, 48 h; cells kept in 0.2% serum; scaled between 0.2% and 10% serum; AID 463095;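 active = proliferation increase above 40% at any of the four tested concentrations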
Numbers without * were called inactive; ? = inconclusive; nt = no result shown. The list is not random: actives were taken first. Their share in the collection is about 1.1%.

SMILES	APOBEC3G inh	A3A deaminase	Bfl-1 A1 inh	MIN6 prolif-1	MIN6 prolif-2
CCOc1cc(-c2nc(-c3cc(OC)c(OC)c(OC)c3)no2)cc(OCC)c1OCC	-16	-7	-1	6.5*	3
O=C(NCc1ccccn1)C1CCCN(S(=O)(=O)c2ccc(Br)cc2)C1 (stereo not drawn)	-8	-3	0	5.8*	0
COCCCNC(=O)CSc1ccsc1[N+](=O)[O-]	-5	3	0	-1	nt
NS(=O)(=O)c1ccc(NC(=S)NCc2ccccc2Cl)cc1	-2	3	1	5.3*	-6
NC(=O)c1cc([N+](=O)[O-])c(Cl)cc1NCc1cccnc1	-8	-1	-1	12*	6
CCOC(=O)/C(C(=O)Nc1ccccc1Br)=C1/NC(C)(C)Cc2ccccc21	-4	-4	2	0.0*	-6
COc1cc(CNC(=O)c2ccc3c(c2)S(=O)(=O)c2ccccc2C3=O)cc(OC)c1	-9	-2	0	15*	3
c1cncc(-c2nc(N3CCOCC3)c3ccccc3n2)c1	-6	-3	1	4.8*	2
COC(=O)N1C(=O)[C@@](CC(C)C)(c2ccccc2)N1C(=O)OC	-10	-2	0	17*	-6
Cc1cccc(CC(=O)Nc2ccc(C(=O)N3CCOCC3)cc2)c1	-5	-1	-3	-1	nt
CCc1nc(SCC(=O)N2CCCc3ccccc32)c2oc3ccccc3c2n1	-7	-1	1	15*	-6
Cc1ccc(/C=N/n2c(-c3ccccn3)n[nH]c2=S)o1	31	-1	0	0	nt
O=C(COC(=O)/C=C/c1ccccc1Cl)NC1CCCC1	-1	-2	0	1	nt
Cc1cc(NS(=O)(=O)c2ccc(NC(=O)CSc3nnc(-c4ccco4)n3C)cc2)nc(C)n1	-2	0	0	5.8*	2
Cc1ccc(-c2cn(-c3ccccc3)c(SCC(N)=O)n2)cc1C	-9	-4	0	7.6*	-6
COC(=O)N[C@H](CC(C)=O)c1ccccc1	-8	-3	?	12*	0
COc1ccc(CCNC(=O)CCCn2c(=O)c3cccn3c3cccnc32)c(OC)c1OC	0	0	-2	-2	nt
COc1ccccc1CCN1CCCC(CN(C)Cc2ccc(OCCO)cc2)C1 (stereo not drawn)	-7	-4	0	5.8*	-6
Cc1cc(C)c(C#N)c(SCc2ccc(C#N)cc2)n1	-3	0	0	12*	-2
COc1ccc(OC)c(NC(=O)c2ccccc2NS(=O)(=O)c2cccc3cccnc23)c1	-5	-1	1	5.4*	-5
CCOc1ccccc1N1CCN(C(=O)c2ccc(OCC(=O)N3CCOCC3)c(OC)c2)CC1	-5	-1	0	14*	-2
Cc1ccc(S(=O)(=O)Nc2cc(S(=O)(=O)N3CCOCC3)ccc2NCC2CCCO2)cc1 (stereo not drawn)	-3	-1	-2	15*	4
CCOc1ccc(-n2ccn(CC(=O)NCCc3ccccc3)c(=O)c2=O)cc1	6	-4	nt	-5	nt
Cc1cc(C(=O)CSc2nnc(-c3ccccc3)n2-c2ccccc2)c(C)n1-c1ncn[nH]1	-6	-2	0	6.9*	-4
Clc1ccc(/C=N/NC2=Nc3cccc4cccc2c34)cc1	0	1	-1	0	nt
SMILES	APOBEC3G inh	A3A deaminase	Bfl-1 A1 inh	MIN6 prolif-1	MIN6 prolif-2
CC(C)CC1=NC(C(F)(F)F)(C(F)(F)F)c2c(n(CC(C)C)c(=O)[nH]c2=O)N1	2	4	0	6.6*	0
N#C/C(=C(/O)COc1ccccc1)c1nc2ccccc2s1	4	6	-1	-4	nt
COC(=O)c1cnc(N2CCOCC2)nc1C(F)(F)F	-8	-3	0	6.3*	0
Cc1nnsc1C(=O)NC(=O)Nc1ccc(F)c(Cl)c1	-8	-3	-5	5.9*	-6
CCc1nc2sc(C(C)=O)c(N)c2c2c1CCCC2	2	-1	0	4	nt
COc1ccc(Cc2nc3ccccc3n2CC(=O)N/N=C/c2ccccc2)cc1OC	3	1	1	-3	nt
FC(F)Sc1nnc(-c2cccs2)n1-c1ccccc1	-9	-2	0	9.6*	5
COc1ccc(OCc2nn3c(Cn4cnc5ccccc54)nnc3s2)cc1	8	-2	1	-4	nt
CCCC(=O)OCC(=O)Nc1ccccc1C#N	-3	-4	1	-4	nt
CN(C)C/C=C(\c1ccc(Br)cc1)c1cccnc1	-6	2	3	-4	nt
CCOC(=O)c1sc(NC(NC(=O)c2ccco2)(C(=O)OC)C(F)(F)F)nc1C (stereo not drawn)	-2	1	0	7.6*	-2
CCCCCN(C(=O)CCC(=O)OCC(=O)N(CC)C1CCCCC1)c1c(N)n(CCCC)c(=O)[nH]c1=O	-11	-1	0	0	nt
O=C(c1cccc(S(=O)(=O)N2CCCCCC2)c1)N1CCN(c2ccccc2F)CC1	-8	-3	-1	-1	nt
Cc1snc(SCC(=O)c2ccc([N+](=O)[O-])cc2)c1C#N	50*	-3	nt	-3	nt
CNc1nc(Nc2ccccc2)nc(OCC(F)(F)F)n1	-3	1	0	7.0*	1
Cc1ccccc1NC(=O)c1ccc(N/N=C/c2ccccc2O)c([N+](=O)[O-])c1	-8	-1	2	-4	nt
O=C(NNC1=NCCC1)c1cccc(Br)c1	1	1	1	9.7*	4
COCCC(=O)Nc1c(-c2ccccc2)c2cc(Br)ccc2[nH]c1=O	-5	-4	1	-2	nt
Cc1ccc(S(=O)(=O)N2CCCN(C)CC2)cc1	-11	-5	1	1	nt
COc1ccc(S(=O)(=O)N2CCC(Cc3ccccc3)CC2)cc1NC(C)=O	3	-3	1	-2	nt
O=P(O)(CCCP(=O)(O)CCc1ccccc1)CCc1ccccc1	-5	-6	-1	8.8*	-4
O=C1ON=C(c2cccc([N+](=O)[O-])c2)/C1=C/c1ccc(O)cc1	1	5	-1	-4	nt
CCC1(c2ccc(C)cc2)NC(=O)N(C(C)C(=O)Nc2ccc(N3CCOCC3)cc2)C1=O (stereo not drawn)	-9	-6	0	6	nt
COC(=O)c1cc(C(=O)OCC(=O)NCc2cccs2)cc([N+](=O)[O-])c1	-4	-1	0	4	nt
CN(CC(=O)Nc1ccc(Cl)c(C(F)(F)F)c1)C(=O)CNC(=O)C1CCCCC1	0	3	0	-2	nt
CCc1c(C)c(C#N)c2nc3ccccc3n2c1N(C)C	-5	0	0	6.0*	-2
O=C(Cc1cccs1)N1CCN(S(=O)(=O)c2ccccc2)CC1	-3	1	0	7.2*	-2
